Assay outcomes (PubChem BioAssay)
FLuc modulator: firefly luciferase modulation, counter-screen for miR-21 project; P08659; purified FLuc, Km substrates, luminescence inhibition; Potency, µM (doses to about 57.5 µM), hits mostly inhibitors; 6.9% of 360,000 active; AID 588342; note: nearly all actives have a fitted effect of over 55% in size
Target sequence (P08659 whole entry, looked up): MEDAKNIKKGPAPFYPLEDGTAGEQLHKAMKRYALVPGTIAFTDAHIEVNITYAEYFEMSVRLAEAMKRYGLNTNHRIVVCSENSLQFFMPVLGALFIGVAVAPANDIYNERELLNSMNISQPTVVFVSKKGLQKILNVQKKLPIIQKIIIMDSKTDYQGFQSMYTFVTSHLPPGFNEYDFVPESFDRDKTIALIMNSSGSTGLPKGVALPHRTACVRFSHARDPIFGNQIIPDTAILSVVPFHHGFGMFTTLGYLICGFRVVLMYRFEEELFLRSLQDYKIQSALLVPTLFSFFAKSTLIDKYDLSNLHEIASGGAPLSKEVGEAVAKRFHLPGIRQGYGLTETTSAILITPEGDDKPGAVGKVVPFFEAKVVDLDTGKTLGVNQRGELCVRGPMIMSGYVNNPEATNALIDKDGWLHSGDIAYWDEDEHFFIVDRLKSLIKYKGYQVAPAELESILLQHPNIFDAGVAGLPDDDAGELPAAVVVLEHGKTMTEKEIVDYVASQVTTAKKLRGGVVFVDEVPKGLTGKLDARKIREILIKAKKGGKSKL
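Purified P. pyralis luciferase, 10 nM final, with Km-level 10 uM D-luciferin and 10 uM ATP in 50 mM Tris acetate pH 7.5, 10 mM Mg acetate, 0.01% Tween-20, 0.05% BSA; 6-point qHTS titration about 60 µM downward; luminescence read.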
Luc counter: Kinase-Glo luciferase inhibition (counter-screen). Q27757. Kinase-Glo luciferase, ATP luminescence, 8 min. Potency, µM (titrated, usually from 38.3 µM), hits mostly inhibitors. 0.28% of 200,000 active; note: nearly all actives have a fitted effect of over 60% in size
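Recombinant Kinase-Glo luciferase, 10 uM ATP (linear range), luciferin; imidazole pH 7.2 / KCl / MgCl2 / Tween / BSA buffer; 8 min RT; luminescence.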
ELG1 genotox: genotoxicity induction in ELG1-luciferase HEK293T cells; Potency, µM (top dose mostly 46 µM), hits mostly activators; 1.3% of 330,000 active; HEK293T ELG1-luciferase reporter, luminescence, 16 h; AID 504466; note: nearly all actives have a fitted effect of over 60% in size
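Genotoxic stress is detected as increased luminescence from luciferase-tagged ELG1 in HEK293T cells, measured with ONE-Glo after a 16 hr treatment at 37 °C.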
Rab9 prom act: activators of Rab9 promoter. Huh7 Rab9 promoter-luciferase reporter, luminescence, 24 h. Potency, µM (titrated, usually from 9.22 µM), most hits filed as activators. 2.8% of 320,000 active. AID 485297; note: nearly all actives have a fitted effect of over 60% in size
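Using Huh7 cells stably transfected with Rab9 promoter–luciferase, compounds were incubated 24 h at 37 °C, 5% CO2; luciferase luminescence was read 10 min after reagent addition.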
NPC1 prom act: activators of NPC1 promoter | Huh7 NPC1 promoter luciferase reporter, 24 h | Potency, µM (series often up to 9.22 µM), actives largely listed as activators | 2.4% of 320,000 active; note: nearly all actives have a fitted effect of over 60% in size
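Quantitative HTS used a cell-based reporter: Huh7 cells stably bearing the NPC1 promoter upstream of luciferase were treated with compounds for 24 h, and promoter activation was read as luminescence.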
SMN2 splice enh: increases expression of the SMN2 splice variant; HEK293 SMN2-luciferase splicing reporter, luminescence, 30-36 h; 2.8% of 210,000 active; Potency, µM (series often up to 46.1 µM), hits mostly activators; AID 1458; note: nearly all actives have a fitted effect of over 55% in size
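HEK293 cells carry an SMN2 […]–luciferase reporter in which exon 7 inclusion puts luciferase in frame. Cells were plated 10-12 h before compound addition, then incubated 30-36 h at 37C. ONE-Glo luminescence was read; sodium butyrate at 4.5 mM final served as control.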
A number is an active result; – = inactive; ? = inconclusive; · = no result shown; [ ] = another dose, or the depositor's remark. In the library only some 7.5% were active in any assay of this set; here they are far more common. Calls come from the whole dose curve; as a rule, active = well fitted curve in the direction sought with a large enough effect; inconclusive = small, poorly fitted or top-dose-only effect, or another doubt; inactive = no such curve, though single readings can be large; an effect the other way counts as inactive or inconclusive.

SMILES	FLuc modulator	Luc counter	ELG1 genotox	Rab9 prom act	NPC1 prom act	SMN2 splice enh
CC(=O)CSc1nnc(-c2ccc3c(c2)OCO3)o1	6.7µM	–	?	2.8µM	?	14µM
O=C(/C=C/c1ccccc1Cl)Nc1cccc(S(=O)(=O)NC2=NCCCCC2)c1	1.2µM	–	–	?	?	14µM
Cc1ccc(C)n1-c1cccc(C(=O)O)c1	–	–	–	–	–	–
COc1ccc(/C=C/c2ccccc2)cc1[C@H]1[C@@H]2C=CCC[C@@]2(C)C(=O)N1Cc1ccccc1	13µM	·	–	–	–	·
O=C(/C=C/c1ccc(OC(F)F)cc1)Nc1cccc(S(=O)(=O)N2CCOCC2)c1	4.78µM	·	–	–	–	·
Cc1ccc(C(=O)c2sc(Nc3ccccc3F)c(S(=O)(=O)c3ccccc3)c2N)c(C)c1	–	·	·	·	·	·
COc1c(Cl)cc(Cl)cc1C(=O)Nc1ccc(CN2CCOCC2)cc1	–	·	–	–	–	·
CN(C)C(=O)COC(=O)/C=C/c1cn(-c2ccccc2)nc1-c1cccs1	19µM	–	–	–	–	–
CCC(=O)/C=C1/Sc2ccccc2N1CC	–	–	–	–	–	–
CC(C)C(=O)NNc1nc2ccccc2s1	?	–	18µM	?	?	?
Cc1ccc(-c2nn(-c3cccc(F)c3)cc2CNCc2cccnc2)o1	19µM	–	–	–	–	·
Cc1ccc2nc(-c3ccccc3)cc(C(=O)N3CCN(S(=O)(=O)c4c(C)noc4C)CC3)c2c1	5.4µM	·	–	–	–	·
O=C(N/N=C/C(Br)=C/c1ccccc1)c1cccs1	1.51µM	–	?	0.891µM	2.24µM	·
CCc1nc(SCC(=O)Nc2ccccc2Cl)n[nH]1	–	·	–	–	–	·
CCc1ccc(C(=O)/C=C/Nc2ccc(S(=O)(=O)Nc3onc(C)c3C)cc2)cc1	10.7µM	–	–	?	–	–
CN(CC(=O)Nc1ccc(F)cc1)C(=O)COC(=O)c1cccc(N(C)C)c1	?	·	?	1.4µM	2.2µM	·
C(=C\c1nc(-c2cccnc2)no1)/c1ccccc1	4.8µM	–	–	?	–	·
COc1ccc(-c2cc(C(=O)NNC(=S)NC(=O)c3c(-c4ccccc4)noc3C)[nH]n2)cc1	9.5µM	–	–	–	–	–
COc1ccc(-n2ccnc(NCCc3ccccc3)c2=O)cc1OC	–	·	·	·	·	·
Cn1cc(/C=N/NC(=O)c2cc3cc(Br)ccc3o2)c2ccccc21	8.49µM	·	–	–	–	·
O=[N+]([O-])c1ccc2c(N=Nc3ccc4ccccc4c3O)c(O)cc(S(=O)(=O)O)c2c1	·	–[7.66 µM]	·	·	·	–[9.22 µM]
Cc1cc(C(=O)CN2C(=O)NC(C)(c3ccccc3)C2=O)c(C)n1CC1CCCO1 (stereo not given)	16.9µM	–	–	–	–	–
CC(C)(C)OC(=O)N1CCC(c2nnc(SCc3cccc(Cl)c3)o2)CC1	–	·	·	·	·	–
Cc1ccc(-c2nnc(SCC(=O)c3ccc(Cl)cc3)n2-c2ccccc2)cc1	–	·	·	·	·	·
O=C(CCc1nc2ccccc2s1)OCc1ccccc1	–	–	–	–	–	–
SMILES	FLuc modulator	Luc counter	ELG1 genotox	Rab9 prom act	NPC1 prom act	SMN2 splice enh
Cc1ccccc1C(=O)N/N=C/c1ccsc1C	10.7µM	–	?	5.62µM	?	15.8µM
CCCCCc1nnc(NC(=O)C2CCCO2)s1 (stereo not given)	?	–	13µM	?	–	?
O=c1c2ccccc2nnn1-c1ccc(Br)cc1	?	·	?	2.2µM	3.2µM	·
CCC1CN(C(=O)N2CCC(C(=O)NCc3cccc(C)c3)CC2)c2ccccc2O1 (stereo not given)	–	·	·	·	·	·
COc1ccc(Nc2nc(N)nc(CCl)n2)cc1	6µM	·	?	–	·	·
O=C(N/N=C/c1ccc2c(c1)OCO2)c1ccc(NC(=O)c2ccccc2Cl)cc1	?	·	–	–	–	·
CC(C)COc1ccc(C(=O)N2CCCCC2CCN2CCCCC2)cc1 (stereo not given)	–	·	·	·	·	–
Cc1nnc(N/N=C\c2ccc(-c3cccc(C(=O)O)c3)o2)n1N	10.7µM	–	–	?	–	–
COc1cc(CN(C(=O)COc2ccccc2Cl)c2ccccn2)cc(OC)c1OC	–	·	·	·	·	·
CC(C)C(=O)Nc1ccc(NC(=O)c2cccc3c(Br)cccc23)cc1	–	·	–	–	–	·
O=C(/C=C\Nc1ccccc1Br)c1ccc2c(c1)OCO2	0.085µM	10µM	?	0.45µM	?	3.2µM
O=C(N/N=C/C=C/c1ccccc1)c1cccs1	15.1µM	–	–	1.78µM	?	?
Cc1cccc(C(=O)NC(=O)Nc2ccc(-n3nc(C(F)(F)F)cc3C(F)(F)F)cc2)c1	–	·	·	·	·	–
COc1cccc(-c2noc(C3CCCN(C(=O)c4ccccc4OC)C3)n2)c1 (stereo not given)	21.3µM	·	–	–	?	·
Cc1ccc2oc(C(=O)Nc3nnc(CC(C)C)s3)cc(=O)c2c1	?	·	·	·	·	–
CCCCCc1nnc(NC(=O)C2=COCCO2)s1	19µM	·	?	2.2µM	2.8µM	·
CCCCNC(=O)N(C)c1nc2ccccc2s1	13.5µM	–	?	1.78µM	?	·
C=CCN(CC=C)C(=O)c1cc2ccccc2c(=O)o1	–	–	–	–	–	–
c1ccc2[nH]c(-c3ccncc3)nc2c1	?	–	–	–	–	·
COc1ccc(-[n+]2c(C)cc(/C=C3\Sc4ccccc4N3C)cc2C)cc1	19µM	–	–	–	–	–
COCCNC(=O)c1ccc(-c2nc(CS(=O)(=O)c3ccccc3)c(C)o2)cc1	–	·	·	·	·	·
CCc1ccc(NCc2cc3ccc(OC)cc3n(CC(=O)Nc3ccc(F)cc3F)c2=O)cc1	–	·	·	·	·	·
CCN(CCCNC(=O)CSc1cc(=O)n(CC)c2ccccc12)c1cccc(C)c1	–	·	·	·	·	–
COc1cccc(N2CCN(C(=O)c3cnc4c(-c5ccc(F)cc5)c(C)nn4c3C)CC2)c1	–	·	·	·	·	·
O=C(Cc1ccccc1)Nc1ccc(NC(=O)Cc2ccccc2)c(Cl)c1	–	·	–	–	–	·
SMILES	FLuc modulator	Luc counter	ELG1 genotox	Rab9 prom act	NPC1 prom act	SMN2 splice enh
CCN(C(=O)CSc1nc2ccccc2c2nc(CCn3c(C)nc4ccccc43)nn12)c1cccc(C)c1	–	·	·	·	·	·
O=C(Nc1ccc2c(c1)OCCO2)c1ccc(CN2CCOCC2)cc1	11µM	–	–	3.5µM	–	–
CCOc1cccc2cc(-c3nc(-c4ccccc4C)no3)c(=O)oc12	0.54µM	·	·	·	·	·
CC(C)C(=O)Nc1nnc(SCC(=O)NC2CCCC2)s1	–	·	–	–	–	·
O=[N+]([O-])c1ccc2nc(NS(=O)(=O)c3ccccc3[N+](=O)[O-])sc2c1	10.7µM	·	–	–	?	·
COc1ccc(/C=C/c2nc3cc(-c4ccccc4)ccc3o2)cc1O	9.5µM	–	–	–	–	–
CCOC(=O)c1sc2ccccc2c1S(=O)(=O)N1CCN(c2cc(C)ccc2C)CC1	–	·	·	·	·	·
CCOc1ccc(CCNC(=O)COC(=O)c2ccc3c(c2)OCCO3)cc1OCC	–	·	–	–	–	·
COc1ccc(C(=O)NCc2nc(-c3cccc(C)c3)no2)cc1OC	–	·	·	·	·	–
